IL1B secr inh: qHTS for Inhibitors of Inflammasome Signaling: IL-1-beta AlphaLISA Primary Screen; THP-1 LPS/ATP IL-1B secretion, AlphaLISA, 16 h; hits give low values; activity change, % at 57.5 µM; 360,000 tested, 4.7% active; in the data active means activity change below about -50%; inconclusive means mostly about -30% to -49%
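THP-1 cells pretreated 1 hr with compounds (up to 57.5 uM final), then stimulated with LPS (250 ng/mL final) plus ATP (1.25 mM final); secreted IL-1B measured by AlphaLISA after 16 hr, decreased signal indicating inhibition.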
TGFb SMAD3 inh: qHTS for Inhibitors of TGF-b; HepG2 CAGA-GFP TGF-b/SMAD3 reporter, GFP fluorescence, 18 h; TGF-beta stimulated, 500 pg/mL final; Potency, µM (highest dose often 46.1 µM), actives largely listed as inhibitors; 410,000 tested, 1.2% active; AID 588855, 2011; further: nearly all actives have a fitted effect of over 65% in size
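First, reporter cells (HEPG2 CAGA-GFP) rested 2 h at 37 degrees C. Next, compounds were pinned in and TGF-beta added to 500 pg/mL final. After 18 h, GFP was imaged per cell and summed per well.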
TDP1 cell noCPT: qHTS for Inhibitors of human tyrosyl-DNA phosphodiesterase 1 (TDP1): qHTS in cells in absence of CPT; DT40 Tdp1-/- hTDP1 cells, no CPT, ATP luminescence, 48 h; Potency, µM (doses to about 46.2 µM), hits mostly inhibitors; 420,000 tested, 15% active; AID 686978, 2013; further: nearly all actives have a fitted effect of over 55% in size
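No-CPT arm: Tdp1-/-;hTDP1 DT40 cells (400/well) plus compounds, incubated ≥48 hr at 37 °C. Readout CellTiter-Glo luminescence.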
HepG2 tox: qHTS for Inhibitors of TGF-b: Cytotox Counterscreen; Potency, µM (doses to about 46.1 µM), most hits filed as cytotoxic; 410,000 tested, 0.76% active; HepG2 CAGA-GFP viability, ATP luminescence, 18 h
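HepG2 CAGA-GFP cells (1000/well, DMEM with 1% FBS) received compound, then TGF-beta at 500 pg/mL final, and were incubated 18 hours at 37 degrees C. Viability was read by CellTiter-Glo luminescence. Media-only wells were set as complete cell-killing and DMSO as no toxicity.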
TDP1 cell CPT: qHTS for Inhibitors of human tyrosyl-DNA phosphodiesterase 1 (TDP1): qHTS in cells in presence of CPT; Potency, µM (series often up to 46.2 µM), most hits filed as inhibitors; AID 686979, 2013; 420,000 tested, 12% active; chicken DT40 Tdp1-/-;hTDP1 cells + 20 nM CPT, ATP luminescence, 48 h; further: nearly all actives have a fitted effect of over 55% in size
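Chicken DT40 Tdp1-/- cells stably complemented with human TDP1 were seeded at 400 cells/well in medium containing 20 nM camptothecin, exposed to pin-transferred compounds, and grown at 37 °C for at least 48 hr. Viability was read as ATP luminescence.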
TDP1 inh: qHTS Assay for Inhibitors of Tyrosyl-DNA Phosphodiesterase (TDP1); Tyrosyl-DNA phosphodiesterase 1 (Homo sapiens), Q9NUW8; recombinant TDP1, AlphaScreen DNA substrate cleavage; Potency, µM (doses to about 130 µM), hits mostly inhibitors; 350,000 tested, 0.28% active; further: nearly all actives have a fitted effect of over 40% in size
Target sequence (Q9NUW8 whole entry, looked up): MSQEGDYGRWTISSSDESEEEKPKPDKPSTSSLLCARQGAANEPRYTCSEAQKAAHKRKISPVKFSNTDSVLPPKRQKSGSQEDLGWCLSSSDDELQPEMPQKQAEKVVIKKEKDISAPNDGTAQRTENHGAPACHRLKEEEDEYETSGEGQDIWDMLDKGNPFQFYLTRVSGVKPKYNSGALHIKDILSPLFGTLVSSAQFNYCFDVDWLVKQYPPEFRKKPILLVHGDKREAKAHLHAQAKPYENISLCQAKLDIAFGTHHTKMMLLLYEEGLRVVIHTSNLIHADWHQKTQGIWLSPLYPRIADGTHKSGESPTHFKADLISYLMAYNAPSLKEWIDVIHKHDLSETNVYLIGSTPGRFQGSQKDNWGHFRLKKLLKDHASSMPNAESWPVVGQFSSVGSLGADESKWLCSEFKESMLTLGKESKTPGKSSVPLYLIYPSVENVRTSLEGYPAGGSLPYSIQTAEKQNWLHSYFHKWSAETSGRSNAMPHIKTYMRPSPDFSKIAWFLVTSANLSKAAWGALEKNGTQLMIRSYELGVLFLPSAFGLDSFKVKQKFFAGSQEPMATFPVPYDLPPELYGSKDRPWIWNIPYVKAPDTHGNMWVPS
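Here, a 5' biotin and 3' phosphotyrosine-FITC DNA oligonucleotide reports Tdp1 activity: intact substrate bridges AlphaScreen beads, while cleavage leaves a 3' phosphate and drops signal. All incubations at room temperature.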
A number is an active result; – = inactive; ? = inconclusive; · = not tested or not shown; [ ] = remark or other dose. Shown are actives, neighbours in structure and some others; about 19% of the full set was active somewhere. Unless noted, the call rests on the fitted dose curve; in most records, active means well fitted curve in the direction sought with a large enough effect; inconclusive means small, poorly fitted or top-dose-only effect, or another doubt; inactive means no such curve, though single readings can be large; an effect the other way counts as inactive or inconclusive.

SMILES | IL1B secr inh | TGFb SMAD3 inh | TDP1 cell noCPT | HepG2 tox | TDP1 cell CPT | TDP1 inh
COc1cc(-c2nnc(SCCOc3ccc(Cl)cc3C)o2)cc(OC)c1OC | · | – | – | 11µM | – | –
COc1ccc(S(=O)(=O)NCCSc2nnnn2-c2ccccc2)cc1OC | · | – | 23µM | – | 16µM | –
Cn1c(=O)c(C(=O)CN2CCc3ccccc32)c(N)n(Cc2ccccc2)c1=O | – | – | 18.4µM | – | 13µM | –
COC(=O)c1ccccc1NC(=O)c1ncoc1-c1ccco1 | · | – | ? | – | 13µM | –
CSc1nc(SCC(=O)NCc2ccco2)c2c3c(sc2n1)COC(C)(C)C3 | – | – | 8.2µM | – | 13µM | –
Fc1ccc(Nc2nc(NCc3ccco3)nc3nccnc23)cc1 | · | – | – | – | – | –
COc1ccc(CNC(=O)C2(CC3CC(c4ccccc4)=NO3)CCN(C(=O)OC(C)(C)C)CC2)cc1 (configuration not stated) | – | – | ? | – | ? | ·
S=C(NCCCN(Cc1ccc(Cl)cc1)c1ccc(Br)cn1)NCc1ccc2nc[nH]c2c1 | · | ? | ? | – | ? | ·
O=S1(=O)c2ccccc2N(Cc2ccccc2Cl)c2ccccc21 | · | – | ? | – | ? | –
COc1ccc(NC(=O)CN(C)C(=O)c2ccccc2CCc2ccccc2)cc1 | -52 | – | – | – | – | –
O=C(O)CCN1C(=O)c2ccc(NC(=O)Cc3ccc(Cl)cc3)cc2C1=O | – | – | – | – | – | ·
CC1(C(=O)Nc2nccs2)CCN1C(=O)C1(c2ccccc2)CC1 (configuration not stated) | – | – | – | – | – | ·
CCN(CC(=O)NCCCn1ccnc1)S(=O)(=O)c1ccc(C)cc1 | – | – | – | – | – | –[0.0935 µM]
CC(=O)Nc1ccc(NC(=O)CSc2nnc(NC(=O)c3ccccc3F)s2)cc1 | – | – | – | – | – | ·
Cc1ccc(NS(=O)(=O)c2cc(-c3n[nH]c(=O)c4ccccc34)ccc2C)cc1 | – | ? | 6.5µM | – | 7.3µM | –
CC(C)CC(NC(=O)NC(CCC(=O)O)C(=O)O)C(=O)O (configuration not stated) | · | · | · | · | · | –
Cc1cc(Oc2ccc(-c3ccccc3)cc2)n2ncnc2n1 | ? | – | – | – | 18µM | –
CN(Cc1ccccc1)C(=O)COC(=O)CNS(=O)(=O)c1ccc2ccccc2c1 | – | – | – | – | – | ·
Cc1ccc(N2CC(NC(=O)c3ccco3)CC2=O)cc1C (configuration not stated) | · | – | – | – | – | –
Cc1ccc(S(=O)(=O)N2CCc3nc(-c4ccccc4)c4c(c3C2)CO[C@@H](C)C4)cc1 | · | · | · | · | · | –[12.3 µM]
O=[N+]([O-])c1ccc(C=NN2CCOCC2)s1 | – | – | ? | – | 21µM | ·
O=C(NNC(=O)c1cc(Br)c(Br)s1)c1ccncc1 | – | – | – | – | – | –
CC(C)(C)CN1CCN(Cc2c[nH]c3ccccc23)CC1CCO (configuration not stated) | – | – | 8.2µM | – | 8.2µM | ·
